Shown are actives, neighbours in structure and some others; about 8.5% of the full set was active somewhere.
NPSR antagonist = blocks cAMP signaling of the human neuropeptide S receptor. Q6W5P4. CHO-NPSR cells, cAMP TR-FRET, antagonist mode. Potency, µM (doses to about 38.3 µM), without a hit: at the top dose activity change, negative = inhibition, most hits filed as inhibitors. hit rate 1% among 220,000; further: potency means the concentration at half of the fitted maximal effect; nearly all actives have a fitted effect of over 50% in size
Sfp inh = Sfp phosphopantetheinyl transferase inhibition; hit rate 3.5% among 310,000; Q9F4F7; AID 1490; Biochemical Sfp PPTase activity, qHTS; Potency, µM, for the others: largest response in the series, negative = inhibition, hits mostly inhibitors;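 further: the enzyme is Sfp with the accession as filed and its product quenches rhodamine fluorescence; potency means the concentration at half of the fitted maximal effect; 0% = enzyme reaction without inhibitor and -100% = no enzyme wells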
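Fluorescence-quenching assay with 15 nM Sfp, 5 uM rhodamine-CoA and 12.5 uM BHQ-2-labelled ybbR peptide in pH 7.6 Hepes/MgCl2 buffer. Enzyme was pre-incubated with compound for 15 min at room temperature. Rate was taken from the 30-min fluorescence change (525/598 nm).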
KDM4E inh = inhibitors of human JMJD2E histone demethylase | JMJD2E catalytic domain, FDH-coupled NADH fluorescence (FDH is formaldehyde dehydrogenase) | Potency, µM (series often up to 57.1 µM), inactives show top-dose activity change, negative = inhibition, usual class: inhibitors | hit rate 1.6% among 230,000 | AID 2147; active means well fitted inhibition curve with a large enough effect, not every such curve was filed as active; inconclusive means small, poorly fitted or top-dose-only effect, or another doubt; inactive means no such curve, though single readings can be large or run the other way;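 further: potency means the concentration at half of the fitted maximal effect; 0% = wells with enzyme and -100% = buffer wells without enzyme; nearly all actives have a fitted effect of over 50% in size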
Target sequence (B2RXH2 1-337 limits assumed): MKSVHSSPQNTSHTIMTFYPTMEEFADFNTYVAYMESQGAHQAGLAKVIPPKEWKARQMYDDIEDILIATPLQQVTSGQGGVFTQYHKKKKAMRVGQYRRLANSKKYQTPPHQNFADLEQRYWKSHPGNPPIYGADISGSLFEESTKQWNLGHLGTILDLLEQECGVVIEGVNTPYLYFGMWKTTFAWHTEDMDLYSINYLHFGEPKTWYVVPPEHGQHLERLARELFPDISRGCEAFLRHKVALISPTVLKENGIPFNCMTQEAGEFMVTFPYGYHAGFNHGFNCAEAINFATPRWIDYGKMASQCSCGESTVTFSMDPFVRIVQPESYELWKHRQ
Coupling enz = coupling enzyme interference in Giardia aldolase counter-screen | coupling enzyme system counterscreen, AmpLite Red fluorescence | activity change, negative = inhibition, % at 58.2 µM, hits read low | hit rate 0.67% among 290,000 | AID 2472; in the data active means activity change below about -30%
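Counterscreen lacking aldolase: glyceraldehyde-3-phosphate coupling-enzyme reagent preincubated 10 min at RT with compound (at 57.5 uM final), then substrate/coupling system with AmpLite Red added; fluorescence read at 525/598 nm after 20 min RT.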
RGS12 GoLoco inh = RGS12 GoLoco-Gai1 interaction inhibition; hit rate 0.44% among 230,000; P63096; AID 880; Gai1:RGS12 GoLoco peptide FP, rhodamine, 10 min; Potency, µM (series often up to 61.6 µM), for the others: at the highest dose activity, negative = inhibition, actives largely listed as inhibitors; active means well fitted inhibition curve with a large enough effect, not every such curve was filed as active; inactive means no such curve, though single readings can be large or run the other way; further: potency means the concentration at half of the fitted maximal effect; nearly all actives have a fitted effect of over 30% in size
Target sequence (P63096 whole entry, looked up): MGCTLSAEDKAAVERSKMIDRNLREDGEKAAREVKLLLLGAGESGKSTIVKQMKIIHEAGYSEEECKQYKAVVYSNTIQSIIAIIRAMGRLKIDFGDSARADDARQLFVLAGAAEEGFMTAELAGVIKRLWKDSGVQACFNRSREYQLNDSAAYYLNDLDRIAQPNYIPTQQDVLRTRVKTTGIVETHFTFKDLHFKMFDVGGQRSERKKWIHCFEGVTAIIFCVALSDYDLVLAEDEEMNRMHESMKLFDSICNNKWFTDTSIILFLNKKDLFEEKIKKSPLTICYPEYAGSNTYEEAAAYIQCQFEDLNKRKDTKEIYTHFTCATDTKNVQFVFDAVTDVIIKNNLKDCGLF
ALDH1A1 block = inhibitors of human aldehyde dehydrogenase 1A1; P00352; Purified ALDH1A1, NADH fluorescence, propionaldehyde substrate; Potency, µM (series often up to 75.3 µM), for inactives: top-dose activity, negative = inhibition, usual class: inhibitors; hit rate 7.3% among 220,000; AID 1030; active means well fitted inhibition curve with a large enough effect, not every such curve was filed as active; inconclusive means small, poorly fitted or top-dose-only effect, or another doubt; inactive means no such curve, though single readings can be large or run the other way;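 further: potency means the concentration at half of the fitted maximal effect; plate controls were no enzyme wells and a reference inhibitor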
* marks the source's active call; other numbers are inactive results; [ ] = another dose, or the depositor's remark. Unless noted, the call rests on the fitted dose curve; in most records, active means well fitted curve in the direction sought with a large enough effect; inconclusive means small, poorly fitted or top-dose-only effect, or another doubt; inactive means no such curve, though single readings can be large; an effect the other way counts as inactive or inconclusive. Unless noted, on the % scale 0 is the no-effect control and ±100 the full control effect.

Screening NC(=O)C1CCN(CC(=O)NC(=O)NC2CCCC2)CC1 returned NPSR antagonist 8.0%, Sfp inh 13.0%, KDM4E inh inconclusive, Coupling enz 3.0, RGS12 GoLoco inh 10.1% and ALDH1A1 block 6.8%.
For N#C/C(=C\c1ccc(N2CCOCC2)o1)C(=O)NC1CCCCC1 the results were NPSR antagonist inconclusive, Sfp inh 44.7µM*, KDM4E inh -9.3%, Coupling enz -4.8 and RGS12 GoLoco inh 5.3%.
`Cc1cccc(NC(=O)CN2C(=O)N/C(=C/c3ccc(C)o3)C2=O)c1` gave NPSR antagonist 8.9%, Sfp inh 11.2µM*, KDM4E inh -16.8%, Coupling enz -2.1, RGS12 GoLoco inh 13.5% and ALDH1A1 block 10µM*.
For CCCC1=NN2C(=N)/C(=C\c3cc(C)n(-c4cc(C)cc(C)c4)c3C)C(=O)N=C2S1 the results were NPSR antagonist -53.9%, Sfp inh 20µM*, KDM4E inh inconclusive, Coupling enz 15.3, RGS12 GoLoco inh 1.0% and ALDH1A1 block inconclusive.
CCOc1ccc(NC(=O)CN2CCN(CC(=O)Nc3ccc(F)cc3)CC2)cc1 was read as NPSR antagonist -9.7%[46.1 µM], Sfp inh 10.2%, KDM4E inh 7.8%, Coupling enz -1.6, RGS12 GoLoco inh 11.6% and ALDH1A1 block 11.9µM*.
Cc1ccc(OCCCN2C(=O)C(=O)c3cc(C)ccc32)cc1 was read as NPSR antagonist 8.1%, Sfp inh -2.9%, KDM4E inh 8.0%, Coupling enz -1.9, RGS12 GoLoco inh 10.7% and ALDH1A1 block 0.1µM*.
Screening C/C=C/Cn1c(SCc2ccccc2)nc2c1c(=O)[nH]c(=O)n2C returned NPSR antagonist -21.8%[46.1 µM], Sfp inh inconclusive, KDM4E inh 1.3%, Coupling enz 3.5, RGS12 GoLoco inh 1.7% and ALDH1A1 block 14.1µM*.
For CCOC(=O)N1CCC(NC(=O)C2CCN(C(=O)N3CC(C)Oc4ccc(C)cc43)CC2)CC1 (stereo not drawn) the results were NPSR antagonist -0.6%[46.1 µM], Sfp inh -2.8%, KDM4E inh 2.4%, Coupling enz 3.1, RGS12 GoLoco inh 8.4% and ALDH1A1 block 7.94µM*.
`COc1ccc(C(=O)OCC(=O)Nc2ccccc2)cc1[N+](=O)[O-]` gave NPSR antagonist 8.1%, Sfp inh 29.4%, KDM4E inh 3.9%, Coupling enz 2.2, RGS12 GoLoco inh -6.1% and ALDH1A1 block inconclusive.
Screening O=C(O)CCc1ccc(-c2ccccc2)n1-c1cccc(C(=O)O)c1 returned Sfp inh 70.8µM* and Coupling enz 15.4.
`Oc1c(C(c2ccccc2Cl)N2CCCC2)ccc2cccnc12` (stereo not drawn) gave NPSR antagonist 10µM*, Sfp inh 1.7%, KDM4E inh inconclusive, Coupling enz -6.2, RGS12 GoLoco inh 19.5% and ALDH1A1 block inconclusive.
For O=C(NCCS(=O)(=O)c1ccc(Br)cc1)c1c(F)cccc1F the results were Sfp inh 6.8% and Coupling enz 2.1.
`N/C(=C/C(=O)c1ccccc1O)C(F)(F)F` gave NPSR antagonist 1.8%, Sfp inh 8.4%, KDM4E inh 15.8%, Coupling enz -1.4, RGS12 GoLoco inh 6.7% and ALDH1A1 block 4.8%.
For O=C(Cn1nc(Cl)nc1Cl)c1ccc(F)cc1 the results were Sfp inh 10.1% and Coupling enz 1.0.
Cc1ccc(S(=O)(=O)CCC(=O)c2ccc(O)cc2O)cc1 was read as NPSR antagonist -5.3%[46.1 µM], Sfp inh -11.3%, KDM4E inh 2.3%, Coupling enz -1.5, RGS12 GoLoco inh 0.0% and ALDH1A1 block 0.282µM*.
Screening CC(=O)c1ccc(-c2nnc(CCC(=O)N(C)Cc3cccc4cnccc34)o2)s1 returned NPSR antagonist 6.9%, Sfp inh 12.3%, KDM4E inh -4.2%, Coupling enz -1.6, RGS12 GoLoco inh 4.8% and ALDH1A1 block inconclusive.
Screening Cc1oc(-c2ccccc2Cl)nc1CN1CCCC1c1ccc(F)cc1 (stereo not drawn) returned NPSR antagonist 56.5%, Sfp inh -11.4%, KDM4E inh inconclusive, Coupling enz -1.0, RGS12 GoLoco inh 28.4% and ALDH1A1 block inconclusive.
`CCN(CC(=O)Nc1cc(Cl)ccc1C)c1ncnc2sc(C)c(C)c12` gave NPSR antagonist -3.5%, Sfp inh -2.6%, KDM4E inh 4.2%, Coupling enz 0.3, RGS12 GoLoco inh -0.1% and ALDH1A1 block -6.3%.
`CCC(CO)NCc1ccc(Br)cc1` (stereo not drawn) gave NPSR antagonist 20.1%, Sfp inh -10.6%, KDM4E inh 6.9%, Coupling enz 0.7, RGS12 GoLoco inh -0.5% and ALDH1A1 block -9.1%.
For CCOC(=O)C1=C(N)N2C(=O)C(C)SC2=C(C(=O)OC)C1c1cccc(OC)c1 (stereo not drawn) the results were NPSR antagonist -14.1%[46.1 µM], Sfp inh -8.3%, KDM4E inh 2.0%, Coupling enz 4.0, RGS12 GoLoco inh -3.4% and ALDH1A1 block -2.5%.
Screening Cc1nnc(SCC(=O)NC(=O)NCc2ccco2)s1 returned NPSR antagonist 4.4%, Sfp inh 16.2%, KDM4E inh -0.1%, Coupling enz 1.5, RGS12 GoLoco inh -0.1% and ALDH1A1 block 1.5%.
`N#CC(C#N)=C1c2cc(S(N)(=O)=O)ccc2-c2ccc(S(N)(=O)=O)cc21` gave NPSR antagonist -37.0%, Sfp inh 39.8µM*, KDM4E inh -1.1%, Coupling enz -18.1, RGS12 GoLoco inh 9.4% and ALDH1A1 block 7.94µM*.
COC(=O)\C(C(C)=O)=C(/C=C/C=C/C=C/N(C)C)N(C)C was read as NPSR antagonist -3.2%[46.1 µM], Sfp inh -18.0%, KDM4E inh 22.4µM*, Coupling enz -10.6, RGS12 GoLoco inh 141.9% and ALDH1A1 block -6.6%.
`COc1ccc(C2C(C#N)=C(N)OC(C(C)(C)C)=C2C#N)cc1OC` (stereo not drawn) gave NPSR antagonist -19.5%[46.1 µM], Sfp inh 5.5%, KDM4E inh inconclusive, Coupling enz -36.7*, RGS12 GoLoco inh -2.1% and ALDH1A1 block inconclusive.
COC(=O)C1=C(C)NC(=S)NC1c1ccco1 (stereo not drawn) was read as NPSR antagonist 18.7%, Sfp inh -25.8%, KDM4E inh 0.0%, Coupling enz 0.5, RGS12 GoLoco inh 3.2% and ALDH1A1 block inconclusive.
Cc1ccc(/C=N/c2sc(Cc3ccccc3)c(C)c2C(N)=O)o1 was read as NPSR antagonist -4.5%, Sfp inh -12.7%, KDM4E inh -5.3%, Coupling enz 2.9, RGS12 GoLoco inh 5.8% and ALDH1A1 block inconclusive.
COc1cccc(OC)c1C(=O)NC(=S)NNC(=O)[C@H]1C[C@@H]1c1ccccc1 was read as NPSR antagonist -4.7%, Sfp inh 36.0%, KDM4E inh inconclusive, Coupling enz 13.3, RGS12 GoLoco inh 8.6% and ALDH1A1 block 2.8%.
Screening COC(=O)c1sc(NC(=O)COc2ccccc2)nc1C returned NPSR antagonist -9.8%[46.1 µM], Sfp inh 11.7%, KDM4E inh 1.1%, Coupling enz -1.0, RGS12 GoLoco inh 11.3% and ALDH1A1 block -16.3%.
CC(C)N(Cc1nc(-c2ccccc2)no1)C(=O)c1ccc(Br)o1 was read as NPSR antagonist -16.7%[46.1 µM], Sfp inh -1.0%, KDM4E inh 1.6%, Coupling enz -1.6, RGS12 GoLoco inh 0.1% and ALDH1A1 block 10µM*.

Compound activity deposited in PubChem by National Center for Advancing Translational Sciences (NCATS).
